Test results as given in PubChem BioAssay.
Values joined by “and” are separate entries in the source; they are usually repeats but may differ in a detail not shown here. Equal entries are not always repeated. Some structures have more than one record in an assay (separate samples or runs), and their calls can disagree. Active and inactive are the calls of the source.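 Rule for the calls, unless noted: active = normalized viability below 100% at a tested concentration; inactive = the rest.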

Tests used:
[1] = sensitizers of A549 cells to miR-34 induction, primary screen, imaging, A549 dox-inducible miR-34, nuclei and caspase counts (AID 1347080;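 active = compounds whose cell count with miR-34 switched on is under 0.7 times the count with it off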); settings: A549 miR-34 inducible, Hoechst nuclei count, 48 h
[2] = survival rescue of mitochondrial mutant cells in low glucose, primary screen, MELAS cybrids, Rieske KO mouse fibroblasts, CellTiter-Glo (AID 1508586;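 active = mean z-score across replicates of 1.96 or higher in either the MELAS or the Rieske mutant cell line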;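 note: z relative to plate mean and SD of compound and empty wells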)
[3] = ovarian cancer cell viability with rucaparib, profiling panel, oncology-focused library, rucaparib conditional (AID 1508598); settings: patient-derived ovarian cancer cells, CellTiter-Glo viability, 144 h, stronger effect = lower value
[4] = stronger effect = lower value, cell number ratio, induced over uninduced
[5] = measured here: relative caspase fold change +Dox/-Dox
[6] = measured here: total cells with miR-34 induction, stronger effect = lower value
[7] = measured here: total cells without miR-34 induction
[8] = MELAS cybrid survival, CellTiter-Glo 48 h, stronger effect = higher value
[9] = Rieske KO mouse fibroblast survival, CellTiter-Glo 72 h
[10] = at 0.000305 µM, OCI-C5x cells, with rucaparib 10 µM, 100% = cells with rucaparib alone
[11] = at 0.000305 µM, OCI-C5x cells, without rucaparib
[12] = at 0.000305 µM, OCI-P5x cells, with rucaparib 20 µM, 100% = cells with rucaparib alone
[13] = at 0.000305 µM, OCI-P5x cells, without rucaparib
[14] = at 0.00122 µM, OCI-C5x cells, with rucaparib 10 µM, 100% = cells with rucaparib alone
[15] = at 0.00122 µM, OCI-C5x cells, without rucaparib
[16] = at 0.00122 µM, OCI-P5x cells, with rucaparib 20 µM, 100% = cells with rucaparib alone
[17] = at 0.00122 µM, OCI-P5x cells, without rucaparib
[18] = at 0.00488 µM, OCI-C5x cells, with rucaparib 10 µM, 100% = cells with rucaparib alone
[19] = at 0.00488 µM, OCI-C5x cells, without rucaparib
[20] = at 0.00488 µM, OCI-P5x cells, with rucaparib 20 µM, 100% = cells with rucaparib alone
[21] = at 0.00488 µM, OCI-P5x cells, without rucaparib
[22] = at 0.0195 µM, OCI-C5x cells, with rucaparib 10 µM, 100% = cells with rucaparib alone
[23] = at 0.0195 µM, OCI-C5x cells, without rucaparib
[24] = at 0.0195 µM, OCI-P5x cells, with rucaparib 20 µM, 100% = cells with rucaparib alone
[25] = at 0.0195 µM, OCI-P5x cells, without rucaparib
[26] = at 0.0781 µM, OCI-C5x cells, with rucaparib 10 µM, 100% = cells with rucaparib alone
[27] = at 0.0781 µM, OCI-C5x cells, without rucaparib
[28] = at 0.0781 µM, OCI-P5x cells, with rucaparib 20 µM, 100% = cells with rucaparib alone
[29] = at 0.0781 µM, OCI-P5x cells, without rucaparib
[30] = at 0.313 µM, OCI-C5x cells, with rucaparib 10 µM, 100% = cells with rucaparib alone
[31] = at 0.313 µM, OCI-C5x cells, without rucaparib
[32] = at 0.313 µM, OCI-P5x cells, with rucaparib 20 µM, 100% = cells with rucaparib alone
[33] = at 0.313 µM, OCI-P5x cells, without rucaparib
[34] = at 1.25 µM, OCI-C5x cells, with rucaparib 10 µM, 100% = cells with rucaparib alone
[35] = at 1.25 µM, OCI-C5x cells, without rucaparib
[36] = at 1.25 µM, OCI-P5x cells, with rucaparib 20 µM, 100% = cells with rucaparib alone
[37] = at 1.25 µM, OCI-P5x cells, without rucaparib
[38] = at 5 µM, OCI-C5x cells, with rucaparib 10 µM, 100% = cells with rucaparib alone
[39] = at 5 µM, OCI-C5x cells, without rucaparib
[40] = at 5 µM, OCI-P5x cells, with rucaparib 20 µM, 100% = cells with rucaparib alone
[41] = at 5 µM, OCI-P5x cells, without rucaparib

Cc1cc([N+](=O)[O-])ccc1NS(=O)(=O)c1cc(Cl)ccc1Cl
0.518: fold change [1, 5]
inactive: fold change [1, 4] 0.984 | z-score [2, 8] -0.622 | viability [3, 10] 116% | viability [3, 11] 110% | viability [3, 14] 122% | viability [3, 15] 118% | viability [3, 18] 120% | viability [3, 19] 111% | viability [3, 22] 118% | viability [3, 23] 110% | viability [3, 26] 122% | viability [3, 27] 121% | viability [3, 29] 101% | viability [3, 30] 109% | viability [3, 31] 115% | viability [3, 32] 101% | viability [3, 34] 102% | viability [3, 35] 123%
3670: cell count [1, 6]
3730: cell count [1, 7]
active: viability [3, 12] 74.5% | viability [3, 13] 83.8% | viability [3, 16] 65.9% | viability [3, 17] 73.5% | viability [3, 20] 62.7% | viability [3, 21] 74.6% | viability [3, 24] 65.1% | viability [3, 25] 76.4% | viability [3, 28] 99.2% | viability [3, 33] 99.3% | viability [3, 36] 96.3% | viability [3, 37] 89.4% | viability [3, 38] 99.8% | viability [3, 39] 87% | viability [3, 40] 91.1% | viability [3, 41] 70.2%
-3.52: z-score [2, 9]

COc1cc(Br)c(Nc2nc(-c3c(C)nc4ncccn34)cs2)c(Br)c1
inactive: fold change [1, 4] 1.04 and 0.88 | viability [3, 10] 125% | viability [3, 11] 110% | viability [3, 14] 131% | viability [3, 15] 111% | viability [3, 18] 131% | viability [3, 19] 109% | viability [3, 20] 100% | viability [3, 22] 135% | viability [3, 23] 110% | viability [3, 24] 101% | viability [3, 25] 102% | viability [3, 26] 136% | viability [3, 27] 111% | viability [3, 28] 101% | viability [3, 30] 118% | viability [3, 31] 108% | viability [3, 32] 100% | viability [3, 33] 100% | viability [3, 34] 122% | viability [3, 35] 115% | viability [3, 38] 129% | viability [3, 39] 140%
2.29 (active) and 1.89 (inactive): z-score [2, 8]
0.552 and 0.466: fold change [1, 5]
1740 and 1960: cell count [1, 7]
active: viability [3, 12] 95.1% | viability [3, 13] 90.4% | viability [3, 16] 94.4% | viability [3, 17] 96.8% | viability [3, 21] 95.9% | viability [3, 29] 98.6% | viability [3, 36] 78.1% | viability [3, 37] 97.5% | viability [3, 40] 30.8% | viability [3, 41] 19%
1800 and 1730: cell count [1, 6]
0.545 and -1.29: z-score [2, 9]

COc1cc(C(=O)NC2CCN(C)CC2)ccc1Nc1ncc2c(n1)N(C1CCCC1)CC(F)(F)C(=O)N2C
1280: cell count [1, 7]
active: viability [3, 11] 98.4% | viability [3, 12] 95.2% | viability [3, 13] 86.9% | viability [3, 14] 97.8% | viability [3, 16] 99.5% | viability [3, 17] 93.6% | viability [3, 20] 89.4% | viability [3, 21] 69.2% | viability [3, 22] 73.1% | viability [3, 23] 61.3% | viability [3, 24] 68.6% | viability [3, 25] 21.8% | viability [3, 26] 64% | viability [3, 27] 42.6% | viability [3, 28] 63% | viability [3, 29] 15.8% | viability [3, 30] 39.9% | viability [3, 31] 27.3% | viability [3, 32] 70.3% | viability [3, 33] 15.5% | viability [3, 34] 31% | viability [3, 35] 19.6% | viability [3, 36] 66.4% | viability [3, 37] 17.5% | viability [3, 38] 25.7% | viability [3, 39] 19.7% | viability [3, 40] 53.1% | viability [3, 41] 17.9%
1340: cell count [1, 6]
inactive: fold change [1, 4] 1.05 | z-score [2, 8] -0.321 | viability [3, 10] 103% | viability [3, 15] 102% | viability [3, 18] 111% | viability [3, 19] 105%
-2.73: z-score [2, 9]
0.442: fold change [1, 5]

COCCOC(=O)C1=C(C)NC(C)=C(C(=O)OCC=Cc2ccccc2)C1c1cccc([N+](=O)[O-])c1 (stereo not drawn)
6590: cell count [1, 6]
0.275: fold change [1, 5]
6240: cell count [1, 7]
0.105: z-score [2, 9]
inactive: fold change [1, 4] 1.06 | z-score [2, 8] -0.669

CCOC(=O)c1cnc2ccc(-c3cncc(NS(=O)(=O)c4ccccc4)c3)cn12
1860: cell count [1, 7]
0.8: z-score [2, 9]
1650: cell count [1, 6]
inactive: fold change [1, 4] 0.888 | z-score [2, 8] 0.296 | viability [3, 10] 115% | viability [3, 12] 102% | viability [3, 14] 121% | viability [3, 15] 102% | viability [3, 16] 101% | viability [3, 18] 129% | viability [3, 19] 105% | viability [3, 20] 107% | viability [3, 22] 122% | viability [3, 23] 112% | viability [3, 24] 102%
0.323: fold change [1, 5]
active: viability [3, 11] 99.1% | viability [3, 13] 99.9% | viability [3, 17] 95.7% | viability [3, 21] 94.6% | viability [3, 25] 94.3% | viability [3, 26] 91.1% | viability [3, 27] 74.3% | viability [3, 28] 88.7% | viability [3, 29] 48.1% | viability [3, 30] 69.7% | viability [3, 31] 46.2% | viability [3, 32] 66.1% | viability [3, 33] 23.4% | viability [3, 34] 52.2% | viability [3, 35] 37% | viability [3, 36] 46.2% | viability [3, 37] 13.9% | viability [3, 38] 4.93% | viability [3, 39] 22.5% | viability [3, 40] 14.6% | viability [3, 41] 8.51%
